Screens (PubChem BioAssay)
This is a sample that favours compounds with a hit; in the whole collection about 5.5% have one here.
Gal4-VP16 FLuc: counter-screen for ROR gamma inhibitors: Gal4-VP16 reporter. Drosophila S2 Gal4-VP16 UAS-luciferase, luminescence, 20 h. Potency, µM (doses to about 53.6 µM), for inactives: at the highest dose activity, negative = inhibition, most hits filed as inhibitors. 310,000 tested, 3.5% active. AID 2546;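 note: Gal4-VP16 expression switched on by copper sulfate through the metallothionein promoter; % is set by controls: 0 for no effect and ±100 for the full control effect; nearly all actives have a fitted effect of over 50% in size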
Mito fusion act: inhibitors of mitochondrial division or activators of mitochondrial fusion | S. cerevisiae fusion-defective mutant growth rescue, CellTiterGlo 48 h | Potency, µM (doses to about 46.1 µM), for the others: at the highest dose growth rescue (activation), usual class: activators | 320,000 tested, 0.23% active; note: % of control where 0% means no effect; nearly all actives have a fitted effect of over 45% in size
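S. cerevisiae fusion-defective temperature-sensitive mutants (e.g. fzo1-1, mgm1-5) grown 48 h at 37C in YPEG (ethanol/glycerol non-fermentable) medium with 23 nl compound per well; growth rescue read as CellTiterGlo luminescence.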
RORgamma inh: ROR gamma (mouse) transcription inhibition. P51450. Drosophila S2 Gal4-RORgamma UAS-luciferase reporter, 20 h. Potency, µM (top dose mostly 53.6 µM), without a hit: at the top dose activity change, negative = inhibition, actives largely listed as inhibitors. 310,000 tested, 5.4% active. AID 2551; note: % is set by controls: 0 for no effect and ±100 for the full control effect; nearly all actives have a fitted effect of over 60% in size
Target sequence (P51450 whole entry, looked up, the tested form may be a part): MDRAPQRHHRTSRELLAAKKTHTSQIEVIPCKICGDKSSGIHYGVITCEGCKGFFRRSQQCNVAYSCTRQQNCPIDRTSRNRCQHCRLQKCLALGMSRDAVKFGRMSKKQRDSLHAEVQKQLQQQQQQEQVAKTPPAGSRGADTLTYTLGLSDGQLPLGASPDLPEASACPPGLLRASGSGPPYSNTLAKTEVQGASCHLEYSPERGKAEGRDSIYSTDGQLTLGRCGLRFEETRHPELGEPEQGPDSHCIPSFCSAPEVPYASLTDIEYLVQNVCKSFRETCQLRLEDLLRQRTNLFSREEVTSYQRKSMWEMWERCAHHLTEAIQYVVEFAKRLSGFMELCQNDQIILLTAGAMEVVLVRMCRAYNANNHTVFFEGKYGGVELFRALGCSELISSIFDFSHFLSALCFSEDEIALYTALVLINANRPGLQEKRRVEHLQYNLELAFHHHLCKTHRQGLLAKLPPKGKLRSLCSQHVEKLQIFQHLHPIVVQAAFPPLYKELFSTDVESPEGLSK
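ROR gamma transcriptional activity was tracked as Gal4-UAS luciferase output in stably transfected Drosophila Schneider cells, with compound added 1 hr before 700 uM copper sulfate induction and a 20 hr ambient-temperature incubation.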
Chronic BCR inh: chronic active BCR signaling inhibition. Potency, µM (highest dose often 46.1 µM), for inactives: at the highest dose activity change, negative = inhibition, actives largely listed as inhibitors. 340,000 tested, 0.05% active. ABC-DLBCL IkBa-CBG/CBR reporter, luminescence ratio, 4 h; active = well fitted inhibition curve with a large enough effect in the signal ratio, with a control signal flat, not every such curve was filed as active; inconclusive = small, poorly fitted or top-dose-only effect, or effect the other way, or a change in a side signal; the % refers to the signal ratio;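 note: plate controls were basal doxycycline-induced cells for no effect and cells given 10 µM MG132 for full effect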
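TMD8 human ABC-DLBCL cells with doxycycline-inducible IκBα–green luciferase fusion and unfused red luciferase, in 0.5% FBS medium; compounds up to 46 uM, 4 h at 37C. Green/red luminescence ratio, filter-overlap corrected, fitted to concentration-response curves.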
Integrin act MD: activators of alpha7 integrin expression for muscular dystrophy; alpha7betagal myoblasts, beta-gal FDG fluorescence, 48 h; Potency, µM (doses to about 38.3 µM), without a hit: at the highest dose activation, usual class: activators; 350,000 tested, 0.064% active; AID 624291;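 note: 100% = response of the positive control SU9516; nearly all actives have a fitted effect of over 60% in size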
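Alpha7betagal+/- myoblasts (passage 13) were plated 16-24 hr, then exposed to compounds (1:260 dilution of DMSO stock) for 48 hours at 37C. After MPER lysis, β-galactosidase reporter activity was read as FDG fluorescence (ex 480/em 540) after 30 minutes.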
uPA surface inh: blocks generation of uPA at the cell surface; 330,000 tested, 0.31% active; Potency, µM (highest dose often 38.3 µM), inactives show at the top dose activity change, negative = inhibition, hits mostly inhibitors; cell surface uPA generation assay, qHTS; active = well fitted inhibition curve with a large enough effect; inconclusive = small, poorly fitted or top-dose-only effect; inactive = no such curve, though single readings can be large or run the other way; tested in mouse RAW 264.7 cells; note: % is set by controls: 0 for no effect and ±100 for the full control effect; nearly all actives have a fitted effect of over 55% in size
Starred values were filed as active, the others as inactive; [ ] = dose if it differs, or a comment. Unless noted, calls come from the whole dose curve; as a rule, active = well fitted curve in the direction sought with a large enough effect; inconclusive = small, poorly fitted or top-dose-only effect, or another doubt; inactive = no such curve, though single readings can be large; an effect the other way counts as inactive or inconclusive. Potency is the fitted concentration of half-maximal effect.

Results for COC(=O)c1ccc(N=c2sc(C(=O)OC)cc(=O)n2C)cc1 ?
Gal4-VP16 FLuc: -1%; Mito fusion act: -2%; RORgamma inh: 5%; Chronic BCR inh: -3%; Integrin act MD: 1%; uPA surface inh: -12%

What do the screens show for `Cc1ccc(C2C(=O)N(C3CCCCCC3)CC(=O)N2CCC2=CCCCC2)cc1` (stereo not given)?
Chronic BCR inh: 2%

What do the screens show for `COc1ccc(/C=C/C(=O)OCC(=O)NCc2ccco2)cc1OC`?
Gal4-VP16 FLuc: -3%; Mito fusion act: -7%; RORgamma inh: 21%; Chronic BCR inh: -3%; Integrin act MD: 0%; uPA surface inh: -2%

How did COc1ccc(/C=N\NC(=O)CCN2CCN(c3ccccc3)CC2)cc1OC do in these assays?
Gal4-VP16 FLuc: -15%; Mito fusion act: 0%; RORgamma inh: 11%; Chronic BCR inh: -5%; Integrin act MD: 10%; uPA surface inh: 3%

What do the screens show for `Cc1cc2c(s1)c(C#N)c(C(=O)NCc1ccccc1F)n2C`?
Mito fusion act: -1%; Chronic BCR inh: inconclusive

How did CC(=O)NCCc1c[nH]c2ccc(OCC(O)CNC(C)(C)C)cc12 (stereo not given) do in these assays?
Gal4-VP16 FLuc: -4%; Mito fusion act: 0%; RORgamma inh: -9%; Chronic BCR inh: -1%; Integrin act MD: 20%; uPA surface inh: 2%

Results for COc1cc2c(cc1OC)C1O[C@](c3ccsc3)(C2)OC2=C1C(=O)CC(C)(C)C2 ?
Gal4-VP16 FLuc: -3%[10 µM]; Mito fusion act: 0%[9.22 µM]; RORgamma inh: 15%[10 µM]; Chronic BCR inh: inconclusive

What do the screens show for `Fc1ccc(Nc2nc(N/N=C/c3ccco3)nc(N3CCCCC3)n2)cc1`?
Gal4-VP16 FLuc: 5µM*; Mito fusion act: -2%; RORgamma inh: 2.8µM*; Chronic BCR inh: 13%; Integrin act MD: 0%; uPA surface inh: -12%

What do the screens show for `C/C(=N\NC(=O)c1ccccc1)c1c(C)[nH]n(-c2ccccc2)c1=O`?
Gal4-VP16 FLuc: 1.3µM*; Mito fusion act: 0%; RORgamma inh: 0.89µM*; Chronic BCR inh: inconclusive; Integrin act MD: -10%; uPA surface inh: -2%

Results for COc1cnc(-c2ccccn2)nc1Sc1ccccc1 ?
Gal4-VP16 FLuc: 11µM*; Mito fusion act: -2%; RORgamma inh: 2.5µM*; Chronic BCR inh: inconclusive; Integrin act MD: -56%; uPA surface inh: 1%

How did c1ccc(-c2nc(-c3nccc4ccccc34)oc2-c2ccccc2)cc1 do in these assays?
Gal4-VP16 FLuc: -6%; Mito fusion act: 6%; RORgamma inh: inconclusive; Chronic BCR inh: inconclusive; Integrin act MD: 9%; uPA surface inh: 7%

What do the screens show for `CC(=O)NC(=S)Nc1ccccc1N1CCN(C(=O)c2ccccc2)CC1`?
Gal4-VP16 FLuc: 5µM*; Mito fusion act: -5%; RORgamma inh: 6.3µM*; Chronic BCR inh: -8%; Integrin act MD: -29%; uPA surface inh: 3%

How did Cc1cccc(NC(=S)NNC(=O)c2ccc(O)cc2O)c1C do in these assays?
Gal4-VP16 FLuc: 20µM*; Mito fusion act: -4%; RORgamma inh: 7.9µM*; Chronic BCR inh: inconclusive; Integrin act MD: -11%; uPA surface inh: 0%

Results for Cc1cccc(-n2c(C)nc3cc(C(=O)NC4CCCCCC4)ccc32)c1 ?
Chronic BCR inh: -5%

What do the screens show for `Cc1ccc2nc(C)c(CN3CCN(c4ccc([N+](=O)[O-])cc4Cl)CC3)n2c1`?
Gal4-VP16 FLuc: 7.1µM*; Mito fusion act: -24%; RORgamma inh: 14µM*; Chronic BCR inh: 6%

How did Fc1cccc(Cl)c1C1Nc2cccc3cccc(c23)N1 do in these assays?
Mito fusion act: -10%; Chronic BCR inh: -23%; Integrin act MD: -27%; uPA surface inh: 6%
